About 1,500 (0.48%) of roughly 310,000 compounds were called active. The sample holds actives, similar compounds and a random draw of the others, so the mix is not that of the screen. Values without a mark were called inactive.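 How the source made its calls: active means binding more than 3 SD below its plate's average and above zero; inconclusive means below that plate limit but binding exactly zero; inactive means the rest.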

The target in this assay is Desmoglein-3 (Homo sapiens) (UniProt P32926). Briefly: inhibitors of pemphigus antibody binding to DSG3, primary screen, biochemical, bead-based, flow cytometry, scFv-GFP (AID 588358).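 Further: hits lower antibody fragment binding to DSG3.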 As to conditions: DSG3-coupled beads, scFv-anti-DSG3-GFP binding, at 10 µM, hits give low values.
Desmoglein-3 (Homo sapiens), sequence (P32926 whole entry, looked up, the tested form may be a part): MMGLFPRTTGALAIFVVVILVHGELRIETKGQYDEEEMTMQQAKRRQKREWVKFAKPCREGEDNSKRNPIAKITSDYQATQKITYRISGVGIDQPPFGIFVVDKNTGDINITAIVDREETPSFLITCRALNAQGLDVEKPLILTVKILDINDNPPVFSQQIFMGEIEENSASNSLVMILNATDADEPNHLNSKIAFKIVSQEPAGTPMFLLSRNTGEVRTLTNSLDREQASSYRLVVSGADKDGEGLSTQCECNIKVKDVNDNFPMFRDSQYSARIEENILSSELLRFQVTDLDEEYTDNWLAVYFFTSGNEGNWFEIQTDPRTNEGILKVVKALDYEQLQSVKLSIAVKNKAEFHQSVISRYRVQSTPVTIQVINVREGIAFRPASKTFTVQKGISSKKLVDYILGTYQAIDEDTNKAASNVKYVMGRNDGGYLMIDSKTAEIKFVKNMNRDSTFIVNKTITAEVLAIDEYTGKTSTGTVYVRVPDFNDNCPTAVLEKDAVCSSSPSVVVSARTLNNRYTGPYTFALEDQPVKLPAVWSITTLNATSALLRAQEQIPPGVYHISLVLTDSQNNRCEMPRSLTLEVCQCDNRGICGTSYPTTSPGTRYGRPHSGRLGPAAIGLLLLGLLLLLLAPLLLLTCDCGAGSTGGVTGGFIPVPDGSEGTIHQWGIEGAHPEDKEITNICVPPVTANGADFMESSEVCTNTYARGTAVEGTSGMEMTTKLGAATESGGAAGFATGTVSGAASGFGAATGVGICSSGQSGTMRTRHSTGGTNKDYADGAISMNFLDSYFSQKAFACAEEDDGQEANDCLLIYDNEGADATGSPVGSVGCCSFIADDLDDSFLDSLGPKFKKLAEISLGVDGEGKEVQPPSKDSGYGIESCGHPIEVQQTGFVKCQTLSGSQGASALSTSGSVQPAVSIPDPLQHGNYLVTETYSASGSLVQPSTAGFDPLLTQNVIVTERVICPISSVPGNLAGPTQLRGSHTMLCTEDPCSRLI
As to `CCc1noc(C)c1C(=O)OCC(=O)c1ccc(NC(=O)CC(C)C)cc1`, the binding (percent of control) was 106%.
Consider `O=C(O)C1CCCN1c1nc(Cl)ccc1[N+](=O)[O-]` (stereo not given), for which the binding (percent of control) is 90.2%.
To `Cc1ccc(-c2nn(-c3ccccc3)cc2/C=C2\SC(=S)N(CCCCCC(=O)O)C2=O)o1` belongs 93.2%; to `COc1ccc(-n2cc(CNC3CCOCC3)c(-c3cccc(F)c3)n2)cc1`, 21.8% (active); to `O=Nc1c(O)cc(O)c2ccccc12`, 104%.
To `Cc1ccc(NC(=O)CN(C)Cc2ccc(F)cc2)c([N+](=O)[O-])c1` belongs 93.5%.
To `CC(=O)c1c(C)n(-c2ccc(N(C)C)cc2)c2ccc(OCC(N)=O)cc12` belongs 96.5%; to `CCOc1ccc(/C=C2\SC(=S)N(NC(=O)c3ccncc3)C2=O)cc1OC`, 106%; to `O=C(COc1ccc(Cl)cc1)N1CCN(S(=O)(=O)c2ccc(Cl)cc2)CC1`, 66.4% (active).
For the compound `Cc1cc(Cl)ccc1C(=O)C1CCCN(C(=O)c2ccc3c(c2)OCO3)C1` (stereo not given), the binding (percent of control) was 103%.
With `Cc1cc2nc3c(=O)n(Cc4ccccc4)c(=O)[nH]c3nc2cc1N` the figure was 99.2%; with `O=C(Cn1nnc(-c2ccccc2)n1)NC(=O)NC1CCCC1`, 102%.
With `COCOCCn1cc(CN2CCS(=O)(=O)N(Cc3ccc(-c4cccc(N(C)C)c4)cc3)C(CC(C)C)C2=O)nn1` (stereo not given) the figure was 101%; with `O=C(O)C(=Cc1ccc([N+](=O)[O-])cc1)CCc1ccccc1`, 103%; with `Cc1ccc(S(=O)(=O)N2C[C@H]3C(=O)C[C@@H](c4cccc5ccccc45)N(S(=O)(=O)c4ccc(C)cc4)[C@H]3C[C@H]2c2ccc(Cl)cc2)cc1`, 99.7%.
To `COc1cc(/C=C2\SC(=S)N(Nc3ncc(C(F)(F)F)cc3Cl)C2=O)cc(OC)c1OC` belongs 87.8% (active); to `O=C(O)C#Cc1cccc2ccccc12`, 97.7%.
`COc1ccc([C@H]2N[C@]3(CCCN(CC4CCCCC4)C3=O)[C@H]3C(=O)N(C)C(=O)[C@@H]23)cc1`: the binding (percent of control) is 106%.
To `O=C(NCc1nnnn1-c1ccc(Cl)cc1)c1ccc([N+](=O)[O-])o1` belongs 98.8%; to `COc1cccc(/C=C2\SC(=S)N(CCCC(=O)N3CCOCC3)C2=O)c1`, 99.8%; to `Cc1ccc(S(=O)(=O)N2C[C@H]3n4c(=O)ccc(=O)n4C[C@H](OC(=O)NC4CCCC4)[C@@]3(O)C2)cc1`, 103%.
To `COc1ccc(CCNC(=O)c2cnc(Cl)c(Cl)c2)cc1` belongs 97.2%; to `O=C(c1cc(-c2ccc(Cl)cc2)on1)N1CCN(c2ccccc2)CC1`, 24.2% (active).
To `COc1ccc(-c2noc(CNC(=O)C(C)Oc3ccccc3)n2)cc1` (stereo not given) belongs 109%.
For the compound `Cc1cc(C)n(-c2ccc(Cl)c(C(=O)O)n2)n1`, the binding (percent of control) was 56.1% (active).
To `O=C(CCc1ccc(O)cc1)NN=Cc1cc(Br)ccc1O` belongs 106%; to `CCOc1cc(/C=N/NC(=O)c2c(C)nc3ccc(Cl)cn23)ccc1O`, 108%.
With `Cc1cc(C)c([N+](=O)[O-])cc1-c1ccc(/C=N/NC(=O)c2nonc2N)o1`, the binding (percent of control) was 87.1% (active).
As for `Cc1cc(C)n(-c2ccc(C(=O)O)cc2[N+](=O)[O-])n1`, the binding (percent of control) was 102%.
In the case of `Cc1ccc(-c2ccc(CN3C(C)C(=O)N(Cc4cn(CCC5OCCCO5)nn4)CCS3(=O)=O)cc2)cc1` (stereo not given), the binding (percent of control) is 104%.

These data come from PubChem BioAssay AID588358 (NMMLSC, 2011).
